# Results taken from PMC4336329 (PLoS ONE, 2015).
# About 14,000 (4.5%) of roughly 310,000 compounds showed an effect of 50% or more. Effects have a minus sign here. Only a selection was taken, and strong results are over-represented in it overall.
# Biological target: human ether-à-go-go-related gene (hERG) potassium channel (human, UniProt Q12809)
# Test: primary screen, population patch clamp on CHO cells stably expressing hERG; higher = less effect of the substance
# 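Further: peak tail current of the secondary pulse compared with the same well before compound.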
# Chain of human ether-à-go-go-related gene (hERG) potassium channel (Q12809 whole entry, looked up): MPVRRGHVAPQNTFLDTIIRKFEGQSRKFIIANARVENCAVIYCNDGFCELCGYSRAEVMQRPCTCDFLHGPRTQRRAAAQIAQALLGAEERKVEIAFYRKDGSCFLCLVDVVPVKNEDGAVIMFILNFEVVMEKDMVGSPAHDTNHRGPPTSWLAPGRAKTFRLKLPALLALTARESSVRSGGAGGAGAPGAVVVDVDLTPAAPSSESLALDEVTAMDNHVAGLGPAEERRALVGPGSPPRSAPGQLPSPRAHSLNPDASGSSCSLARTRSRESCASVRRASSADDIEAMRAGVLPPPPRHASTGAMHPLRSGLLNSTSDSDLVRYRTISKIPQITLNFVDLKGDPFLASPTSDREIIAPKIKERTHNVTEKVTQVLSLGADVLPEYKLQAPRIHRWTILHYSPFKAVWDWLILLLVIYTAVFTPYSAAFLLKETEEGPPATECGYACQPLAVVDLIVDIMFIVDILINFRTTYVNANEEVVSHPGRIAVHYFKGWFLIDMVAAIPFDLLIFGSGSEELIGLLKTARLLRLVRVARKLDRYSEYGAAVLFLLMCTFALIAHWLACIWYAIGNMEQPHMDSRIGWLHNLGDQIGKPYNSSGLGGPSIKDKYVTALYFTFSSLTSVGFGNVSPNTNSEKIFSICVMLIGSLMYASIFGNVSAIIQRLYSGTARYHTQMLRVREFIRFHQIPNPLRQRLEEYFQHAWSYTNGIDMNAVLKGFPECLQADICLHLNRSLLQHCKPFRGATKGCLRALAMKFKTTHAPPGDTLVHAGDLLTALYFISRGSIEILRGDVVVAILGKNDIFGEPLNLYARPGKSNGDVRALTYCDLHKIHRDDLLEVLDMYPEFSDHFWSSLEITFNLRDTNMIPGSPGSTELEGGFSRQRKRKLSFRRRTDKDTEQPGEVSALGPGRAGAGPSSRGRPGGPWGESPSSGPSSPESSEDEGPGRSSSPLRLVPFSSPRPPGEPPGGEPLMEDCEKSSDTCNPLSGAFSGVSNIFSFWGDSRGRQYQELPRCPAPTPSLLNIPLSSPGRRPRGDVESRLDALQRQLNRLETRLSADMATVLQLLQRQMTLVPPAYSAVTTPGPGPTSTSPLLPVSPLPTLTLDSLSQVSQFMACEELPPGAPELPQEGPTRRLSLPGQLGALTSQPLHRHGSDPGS
row,SMILES,"hERG current change (%, negative = inhibition) at 10uM [%]"
1,CC1(C)CC(=O)C2=C(C1)N(CCN1CCOCC1)C1=C(C(=O)CC(C)(C)C1)C2c1cccc(F)c1,-33.5
2,O=C(COC(=O)c1ccc(Br)o1)Nc1ncc([N+](=O)[O-])s1,10.6
3,N#C/C(=C\c1cn(Cc2ccccc2)c2ccccc12)C(=O)NCc1ccco1,12.5
4,COc1cc(NC(=O)CSc2c3c(nc4ccccc24)CCC3)cc(OC)c1OC,-7.51
5,O=C(CCN1C(=O)C2C3CCC(C3)C2C1=O)OCC(=O)c1ccccc1 (stereo not shown),9.98
6,COC(=O)c1cccc(-c2ccc(/C=N/N3C(=O)C4C5C=CC(C6CC56)C4C3=O)o2)c1 (stereo not shown),-8.32
7,COc1cc(CN2CCCCC2C(=O)Nc2ccc(Oc3ccccc3)nc2)ccc1O (stereo not shown),-4.36
8,COc1cccc(CC2(CO)CCCN(Cc3cn[nH]c3-c3ccccc3)C2)c1 (stereo not shown),-49.9
9,CC(C)C(=O)NCCc1nc2ccccc2n1CCCOc1ccc(Cl)cc1,-41.7
10,Cl.Cn1c(=N)n(CC(O)c2ccccc2)c2ccccc21 (stereo not shown),-26.3
11,COc1cc(/C=N/NC(=O)Cc2ccccc2)cc([N+](=O)[O-])c1O,10
12,O=C(Nc1cc(Cl)ccc1-n1cncn1)c1ccc([N+](=O)[O-])s1,-27.9
13,Cc1nc2ccccc2n1C1CCN(Cc2nnnn2CCc2ccccc2)CC1.Cl,-68.6
14,Cc1ccc2nc(Cl)c(C3CC(c4ccco4)=NN3S(C)(=O)=O)cc2c1 (stereo not shown),-62.6
15,CCOC(=O)c1c(CN2CCCCC2)n(C)c2cc(Br)c(O)cc12,-68.2
16,CCCCCC(=O)Nc1cccc(C2=NOC3(C2)C[C@H](C(N)=O)N(C(=O)COc2ccc(Cl)cc2)C3)c1 (stereo partly shown),-22
17,CCOC(=O)c1cccc(NC(=O)CSc2nnc(COc3ccccc3)n2CC)c1,-51.3
18,COC(=O)Nc1ccc2c(c1)N(C(=O)CCN1CCOCC1)c1ccccc1S2.Cl,2.68
19,O=C(CCc1nc2sc3c(c2c(=O)[nH]1)CCCC3)Nc1ccccc1Cl,7.93
20,Cc1cc(N)c2ccccc2n1,7.4
21,O=C(COc1ccc(Cl)cc1)Nc1cc2c3c(c1)CC(=O)N3CCC2,-57.1
22,CN(CCC#N)C(=O)c1cc2c(s1)-c1ccccc1SC2,-8.88
23,Cc1ccc(-n2c(SCC(=O)N(C)C3CCS(=O)(=O)C3)nc3ccccc3c2=O)cc1 (stereo not shown),11
24,COc1ccc(/C=C(/NC(=O)c2ccccc2)C(=O)N/N=C/c2ccncc2)cc1,9.78
25,CC(C)OCCCNC(=O)NC(=O)c1ccc(Cl)cc1,-6.21

row,SMILES,"hERG current change (%, negative = inhibition) at 10uM [%]"
1,CCOC(=O)c1ccc(NC(=O)C2CCN(C(=O)c3ccc(OC)c(OC)c3)CC2)cc1,-58.7
2,COc1ccccc1NC(=O)COC(=O)c1cc([N+](=O)[O-])ccc1N1CCCC1,-0.76
3,COc1ccccc1CC(NC(C)=O)C(=O)NC1CCN(C(=O)Nc2ccc(F)cc2)CC1 (stereo not shown),-1.82
4,CCCCNCc1nc2ccccc2c(=O)[nH]1.Cl,5.81
5,Cn1nc(C(=O)N2CCN(c3ccc(Cl)cc3)CC2)c2c1-c1ccccc1S(=O)(=O)C2,-51.2
6,Cc1ccc(OCC(O)CN2CCOCC2)c(C)c1.Cl (stereo not shown),20.2
7,CC1CC(C)CN(CCCNC(=O)CN2C(=O)CSc3ccc(S(=O)(=O)N4CCOCC4)cc32)C1 (stereo not shown),15.8
8,O=C(c1ccc2ccccc2c1)N1CCN(c2ccc(C(F)(F)F)cn2)CC1,-2
9,CC1CCC/C(=C\Nc2ccc(O)cc2)C1=O (stereo not shown),-0.0111
10,Cc1nn(Cc2ccc(Cl)cc2Cl)c(C)c1NC(=O)Cn1nc([N+](=O)[O-])c(Cl)c1C,1.33
11,Cl.N=c1n(CCO)c2ccccc2n1CCN1CCCCC1,6.77
12,Cc1nc2sc3c(=O)[nH]nnc3c2c(C)c1Br,15.5
13,NC(=O)c1cccnc1OCC(F)(F)F,2.21
14,CN1CCN(c2ccc([N+](=O)[O-])c(Sc3nc4ccccc4[nH]3)c2)CC1,-19.7
15,CCOc1ccc(S(=O)(=O)Nc2cccc(C(=O)N(C)Cc3cccc(OC)c3OC)c2)cc1,-11.6
16,CCCCc1cc(=O)oc2c(CN(C)C)c(O)c(Cl)cc12,-1.34
17,COc1ccccc1CCC(=O)Nc1ncc(C)s1,16.3
18,Cc1c(-c2cccc(Cl)c2)nc2ccccc2c1C(=O)N1CCC2(CC1)OCCO2,-47.4
19,Cc1c(CCOC(=O)C23CC4CC(CC(C)(C4)C2)C3)sc[n+]1CC(=O)c1ccccc1.[Br-],-26.7
20,CCOC(=O)C(NC(=O)CC)(Nc1ccc(S(=O)(=O)Nc2ncccn2)cc1)C(F)(F)F (stereo not shown),22.5
21,CCCc1cc(C(=O)NNC(=S)NCC)c2ccccc2n1,18.1
22,CC1CCCC(C)N1C(=O)COC(=O)c1nn(C)c(=O)c2ccccc12 (stereo not shown),1.93
23,N=c1oc2ccccc2cc1C(=O)Nc1ccc(F)cc1,16.5
24,CC(C)Cn1c(=O)c2c(nc3n2CC(C)CN3Cc2ccccc2)n(C)c1=O (stereo not shown),-83.3
25,O=C(CSc1nnc2c(n1)[nH]c1ccc(F)cc12)Nc1ccccc1F,19.5

row,SMILES,"hERG current change (%, negative = inhibition) at 10uM [%]"
1,Cc1nn(-c2ccccc2)c(Cl)c1C(=O)NCCCCNC(=O)c1c(C)nn(-c2ccccc2)c1Cl,-2.76
2,C[C@@H](C(=O)NCC1CC1)[C@H]1C[C@]1(C)[C@H](NC(=O)OCc1ccccc1)c1ccccc1,-7.08
3,Cc1ccc(CNC(=O)C2CCC(=O)N(CCc3ccc(Cl)cc3)C2)cc1 (stereo not shown),-40.2
4,COC(=O)c1cc2c(ccn2-c2ccc(F)cc2)n1CC(=O)N1CCN(C(=O)c2ccco2)CC1,-66.6
5,CCOCCCNC(=O)c1cn(CC)c2ccc(S(=O)(=O)N3CCC(C)CC3)cc2c1=O,-22.6
6,CN(CCC#N)C(=O)COC(=O)c1ccc2c(=O)n3c(nc2c1)CCC3,35
7,Cc1cccc(OS(=O)(=O)NC(=O)OCC2CCCN3CCCCC23)c1 (stereo not shown),15.1
8,Cc1cc(=O)oc2ccc(OC(=O)c3cccc(S(=O)(=O)N4CCOCC4)c3)cc12,-70.5
9,O=c1c2cn[nH]c2nc(SCc2cc(=O)n3cc(Br)ccc3n2)n1-c1ccc(Br)cc1,-24.8
10,Brc1cccc(OCCCCN2CCCCC2)c1.O=C(O)C(=O)O,-68.9
11,CCOc1cccc(CN2CCCC(C(=O)c3cc(Cl)ccc3OC)C2)c1O (stereo not shown),-64.3
12,Cc1cc(C)n2nc(SCc3nnc(SCc4ccccc4Cl)s3)nc2n1,9.19
13,Cc1cc(C(=O)CSc2nc(N)cc(N)n2)c(C)n1CCc1ccc(F)cc1,-13.9
14,COCCn1nnnc1CN(CCc1ccc(OC)c(OC)c1)Cc1cc2ccc(C)cc2[nH]c1=O,-42.8
15,O=C(CCN1C(=O)c2ccccc2C1=O)OCN1C(=O)c2ccccc2C1=O,-11.5
16,COc1ccc(N2CCN(C(=O)COc3ccc4c(C)cc(=O)oc4c3C)CC2)cc1,20.6
17,O=C(c1ccco1)N1CCN(C(=O)c2ccc(-c3ccccc3Cl)o2)CC1,-67.6
18,Cc1ccc(-c2cc(C(=O)NCCc3ccccn3)c3ccccc3n2)c(C)c1,-51.1
19,O=C(c1ccc(Cn2c(=O)[nH]c3ccccc3c2=O)cc1)N1CCN(c2ccccn2)CC1,0.196
20,COc1cc2c(cc1OC)CN(c1ccc([N+](=O)[O-])cc1Cl)CC2,-41
21,CCC(Sc1nc2ccncc2[nH]1)C(=O)Nc1cc(Cl)ccc1C (stereo not shown),-44.3
22,Cc1ccc(NC(=O)CCN2C(=O)C3C4CCC(C4)C3C2=O)cc1[N+](=O)[O-] (stereo not shown),-0.749
23,Cc1nn(-c2ccccc2)c(N2CCCC2)c1/C=N/NC(=O)c1cc2ccccc2cc1O,-55.5
24,CN(C)CCNC(=O)/C(=C/c1ccc(-c2ccc(Cl)cc2Cl)o1)NC(=O)c1ccccc1,-55.1
25,Cc1ccc(C)c(N2CCN(S(=O)(=O)c3ccc4c(c3)OCCO4)CC2)c1,3.7

row,SMILES,"hERG current change (%, negative = inhibition) at 10uM [%]"
1,CCn1c(SCC(=O)c2ccccc2)nnc1-c1cccs1,-14.8
2,COc1cc(OC)c(OC)cc1CCC(C)NCCC(c1ccccc1)c1ccccc1.Cl (stereo not shown),-71.1
3,CCOC(=O)N1CCC(N2C(=O)c3ccccc3C2Nc2ccccc2C)CC1 (stereo not shown),-46.5
4,N#Cc1cnn2c(-c3cccc([N+](=O)[O-])c3)ccnc12,-52.7
5,COC(=O)c1cccc(Oc2cccc(Cl)n2)c1,14.7
6,O=C(CNC(=O)c1ccccc1Cl)OC1CCOC1=O (stereo not shown),13.5
7,O=C(C1CCN(Cc2cccs2)CC1)N1CCN(Cc2ccc3c(c2)OCO3)CC1.O=C(O)C(=O)O,-14.5
8,CN(C)CCCn1c(SCC(=O)N2c3ccccc3Sc3ccccc32)nc2ccccc2c1=O,-39.5
9,CCOC(=O)C1CCN(C(=O)CN(c2cccc(C(F)(F)F)c2)S(C)(=O)=O)CC1,-25.9
10,COc1ccc(N(C)C(=O)c2cc3c(s2)-c2ccccc2S(=O)(=O)C3)cc1,-39.9
11,CCN(Cc1ccccc1)C(=O)COc1ccccc1,9.21
12,CCN1CCN(CCCOc2ccc(Cl)cc2Br)CC1.O=C(O)C(=O)O,-69
13,CCC(C)NS(=O)(=O)c1ccc(OCC(=O)Nc2ccc3c(c2)OCCO3)cc1 (stereo not shown),-26.3
14,COc1ccc(CCNC(=O)C2CCN(C(=O)c3ccccc3)CC2)cc1,2.13
15,CCCOc1ccc(/C=N/NC(=O)CN2CCCCC2)cc1OCC,-51.4
16,Cc1ccc(-c2csc(NC(=O)CCNC(=O)c3ccccc3Cl)n2)cc1,1.5
17,CCCN(Cc1nnc(-c2ccccc2Cl)o1)C(=O)c1cc2ccccc2o1,-17
18,CC1=C(C)CC(C(=O)Nc2nccs2)C(C(=O)O)C1 (stereo not shown),28.7
19,CCC(=O)N1CCN(c2ccccc2NC(=O)COc2cccc(C)c2)CC1,-38.2
20,CN1CCC(=O)N([C@H](CO)c2ccccc2)CC1,3.76
21,O=C(NCCc1ccco1)C(=O)NCC1OCCCN1S(=O)(=O)c1ccccc1 (stereo not shown),-1.76
22,CCOC(=O)C1CCCN(C(=O)CN(c2ccc(OC)cc2)S(=O)(=O)c2c(C)noc2C)C1 (stereo not shown),-4.08
23,COc1ccc(/C=N/n2cnc3c(sc(=S)n3-c3ccccc3)c2=O)cc1,13.4
24,O=C1C(NS(=O)(=O)c2ccc(Br)cc2)=C(N2CCCCC2)C(=O)c2ccccc21,-33.1
25,Cc1ccc(CN2CCNC(=O)C2CC(=O)N(Cc2c(C)nn(C)c2C)C2CC2)o1 (stereo not shown),23.9
